Laboratory results as given in PubChem BioAssay (NCATS).
Results filed as inconclusive are left out. A number with no mark means an inactive call. Active and inactive are the calls of the source. Calls follow the shape of the dose curve; as a rule, active = well fitted cell-killing curve with a large enough effect; inconclusive = small, poorly fitted or top-dose-only effect; inactive = flat fitted curve, though single readings scatter. Residues, ends and D or L forms follow the SMILES beside them. *: point of attachment. Cbz = O=C(OCc1ccccc1)*
Potency is read from the fitted curve at half-maximal effect.

Experiment: qHTS of pediatric cancer cell lines to identify multiple opportunities for drug repurposing: Primary screen for DAOY cells (AID 1347090); also: nearly all actives have a fitted effect of over 55% in size
Conditions: DAOY medulloblastoma viability, CellTiter-Glo luminescence, 48 h; series mostly up to 46 µM
From the text: Drug repurposing or repositioning has been offered as a strategy for drug development in oncology programs. This approach has special potential for childhood cancers and other rare or orphan diseases, where the expected return on new drug development has been a disincentive to pharmaceuticals.
In this project we exploit the poly-pharmacology of drugs to discover new indications via phenotypic screening of a panel of 19 well-characterized cell lines derived from solid tumors seen in children and adolescents. The goal is to identify approved drugs with previously unrecognized anticancer properties that has the potential to reveal new mechanisms and biological processes involved in carcinogenesis or drug resistance. We employed a titration-based paradigm (quantitative high-throughput screening or qHTS), where all compounds were tested at multiple concentrations for their effect on cell viability. Concentration-response curves (CRCs) were derived directly from the primary screen, and both potency and efficacy values were used to identify compounds with robust bioactivity profiles. We screened the NIH Chemical Genomics Center (NCGC) Pharmaceutical Collection (NPC) and Mechanism Interrogation Plate (MIPE) small molecule collections of approved and investigational compounds against these cell lines; and measured metabolically active cells after 48 hours of compound treatment as a proxy for cell viability.
Assay Submitter: Nathalia J. Martinez, National Center for Advancing Translational Sciences, National Institutes of Health, Rockville, MD, USA; email: natalia.martinez@nih.gov
[1] Shen, M et al. Quantitative high-throughput phenotypic screening of pediatric cancer cell lines identifies multiple opportunities for drug repurposing. Oncotarget 2017 Dec 19;9(4):4758-4772. PMID 29435139.
The cells were obtained from University of North Carolina (UNC), Pediatric Preclinical Testing Program (PPT), and Coriell Institute (CI).
qHTS cell viability assay:
Cells were assayed in growth media at a density of 500-1,000 cells/well. Five microliters of cells were dispensed into 1,536-well, white, solid-bottom, TC-treated plates (Greiner Bio One) using a multidrop dispenser and incubated at 37 degrees C, 5% CO2, under a humidified atmosphere for 5 hours. Twenty-three nanoliters of compounds and controls (neutral control DMSO or positive control bortezomib at final concentration of 2.3 µM) were subsequently transferred by Kalypsys pintool. For primary screens, the MIPE collection was tested at 11-point dilutions (final concentrations range from 0.78 nM to 46 µM) and the NPC collection at 8-point dilutions (final concentrations range from 0.59 nM to 46 µM). Compounds tested in follow-up screens were assayed at 11-point dilutions. Cells were incubated for 48 hours, followed by addition of 3 uL of CellTiter-Glo (Promega). After a 15 min incubation at room temperature, samples were analyzed for luminescence intensity using a ViewLux High-throughput CCD imager equipped with clear filters.
With `CO[C@@H]1[C@@H](O)[C@H](O)[C@@H](n2c3c(Cl)cccc3c3c4c(c5c6cccc(Cl)c6[nH]c5c32)C(=O)NC4=O)O[C@@H]1CO` the Potency was 469 nM (active).
For `CC(=O)O[C@H]1C[C@@H]2CC[C@H]3[C@H]4C[C@H]([N+]5(C)CCCCC5)[C@@H](OC(C)=O)[C@@]4(C)CC[C@@H]3[C@@]2(C)C[C@H]1[N+]1(C)CCCCC1`, the Potency was “inactive”.
In the case of `C[C@H](O)[C@@H]1C(=O)N2C(C(=O)O)=C(S[C@@H]3CN[C@H](CNS(N)(=O)=O)C3)[C@@H](C)[C@@H]12`, the Potency is reported as “inactive”.
In the case of `CC(C)C[C@H](NC(=O)[C@@H](NC(=O)c1cccc(-c2ccccc2)n1)[C@@H](C)O)B(O)O`, the Potency is reported as 59 nM (active).
In the case of `O=C(CN1C(=O)C2(CCCC2)NC[C@H]1c1cc(F)cc(F)c1)Nc1ccc2c(c1)C[C@@]1(C2)C(=O)Nc2ncccc21`, the Potency is reported as “inactive”.
With `COc1cccc2c1C(=O)c1c(O)c3c(c(O)c1C2=O)C[C@@](O)(C(C)=O)C[C@H]3O[C@H]1C[C@H](N)[C@H](O)[C@H](C)O1` the Potency was 187 nM (active).
With `COc1cc(C[C@@H](CO)[C@H](CO)Cc2ccc(O)c(OC)c2)ccc1O` the Potency was 469 nM (active).
With `COc1cccc2c1C(=O)c1c(O)c3c(c(O)c1C2=O)C[C@@](O)(C(=O)CO)C[C@H]3O[C@H]1C[C@H](N)[C@H](O)[C@H](C)O1` the Potency was 935 nM (active).
For `Oc1cc(-c2nc(-c3ccccc3)[nH]c2-c2ccncc2)ccc1Cl`, the Potency was 5900 nM (active).
In the case of `Cn1cnc2c(F)c(Nc3ccc(Br)cc3F)c(C(=O)NOCCO)cc21`, the Potency is reported as “inactive”.
For `C=CC(=O)N1CCc2ccc(-n3c(=O)ccc4cnc5ccc(-c6cnn(C)c6)cc5c43)cc21`, the Potency was 5900 nM (active).
With `CCN(C(=O)c1c(O)c2c(Cl)cccc2n(C)c1=O)c1ccccc1` the Potency was “inactive”.
For `O=C(O)CCCCC(CCSCc1ccccc1)SCc1ccccc1` (stereo not given), the Potency was 23500 nM (active).
For `CCc1ccc(C(=O)Nc2cc(CN3CCN(C)CC3)cc(C(F)(F)F)c2)cc1C#Cc1cnc2ccnn2c1`, the Potency was 23500 nM (active).
With `C#CCC(Cc1cnc2nc(N)nc(N)c2n1)c1ccc(C(=O)N[C@@H](CCC(=O)O)C(=O)O)cc1` (stereo not given in full) the Potency was 118 nM (active).
For `CC(C)(O)Cn1c(NC(=O)c2ccc(-c3cn[nH]c3)s2)nc2cc(CN3CCOCC3)ccc21`, the Potency was 2350 nM (active).
For `c1ccc2c(Oc3nc(Nc4ccc(N5CCOCC5)cc4)c4ncn(C5CCCCC5)c4n3)cccc2c1`, the Potency was “inactive”.
In the case of `CC(C)N1[N]C(=C2C=c3cc(O)ccc3=N2)c2c(N)ncnc21`, the Potency is reported as 5900 nM (active).
For `C=CC(=O)Nc1ccc2ncnc(Nc3ccc(OCc4cccc(F)c4)c(Cl)c3)c2c1`, the Potency was 46.9 nM (active).
With `COc1ccc2c(c1OC)C(=O)OC2[C@H]1c2c(cc3c(c2OC)OCO3)CCN1C` (stereo not given in full) the Potency was 469 nM (active).
With `CCN1CCN(C(=O)N[C@H](C(=O)N[C@@H]2C(=O)N3C(C(=O)O)=C(CSc4nnnn4C)CS[C@@H]23)c2ccc(O)cc2)C(=O)C1=O` the activity change, negative = cytotoxic was 8.24% [at 9.22 µM].
With `O=c1ccn([C@@H]2O[C@H](CO)[C@H](O)[C@@H]2F)c(=O)[nH]1` the Potency was “inactive”.
With `C#C[C@]1(O)CC[C@@H]2[C@@H]3CCc4cc(O)ccc4[C@H]3CC[C@@]21C` the Potency was 14800 nM (active).
With `Cc1[nH]c(C=C2C(=O)Nc3ccccc32)c(C)c1CCC(=O)O` the Potency was 2960 nM (active).
With `O=C(O)C[C@H](O)C[C@H](O)C=Cc1c(C2CC2)nc2ccccc2c1-c1ccc(F)cc1` the Potency was 1180 nM (active).
For `CN[C@H]1[C@@H](O)[C@@H]2O[C@@H]3O[C@H](C)CC(=O)[C@]3(O)O[C@@H]2[C@@H](NC)[C@H]1O`, the Potency was 296 nM (active).
For `CC(C=CC(=O)NO)=C[C@@H](C)C(=O)c1ccc(N(C)C)cc1`, the Potency was 1480 nM (active).
With `O=C1NC(O)CCN1[C@@H]1O[C@H](CO)[C@H](O)[C@H]1O` (stereo not given in full) the Potency was “inactive”.
For `CN1[C@H]2CC(OC(=O)[C@@H](CO)c3ccccc3)C[C@H]1[C@H]1O[C@H]12` (stereo not given in full), the Potency was “inactive”.
In the case of `FC(F)(F)c1ccc(Nc2nc3ccc(Oc4ccnc(-c5ncc(C(F)(F)F)[nH]5)c4)cc3[nH]2)cc1`, the Potency is reported as 18700 nM (active).
In the case of `CC(C)C[C@@H](C=O)NC(=O)[C@H](CC(C)C)NC(=O)[C@H](CC(C)C)NC(=O)OCc1ccccc1` (Cbz-Leu-Leu-Leu-aldehyde), the Potency is reported as 743 nM (active).
For `CC(=O)O[C@]1(C(C)=O)CC[C@H]2[C@@H]3C=C(C)C4=CC(=O)CC[C@]4(C)[C@@H]3CC[C@@]21C`, the Potency was 7430 nM (active).
With `CC[C@H](CC[C@@H](C)[C@H]1CC[C@H]2[C@@H]3CC=C4C[C@@H](O)CC[C@]4(C)[C@@H]3CC[C@]12C)C(C)C` the Potency was “inactive”.
With `Cn1cnc(=N)c2[nH]cnc21` the Potency was 1180 nM (active).
With `O=C(C=Cc1ccc(CN(CCO)CCc2c[nH]c3ccccc23)cc1)NO` the Potency was 469 nM (active).
With `Oc1ccc(-c2ccc(-c3cc(Nc4cccc(CNC5CC5)c4)n[nH]3)cc2)c(O)c1` the Potency was 14800 nM (active).
For `OCCNC1CCCc2c1[nH]c1ccc(-c3ccccc3)cc21` (stereo not given), the Potency was “inactive”.
In the case of `Nc1cccc2c1C(=O)N(C1CCC(=O)NC1=O)C2=O` (stereo not given), the Potency is reported as “inactive”.
For `N[C@H]1CN(c2c(F)cc3c(=O)c(C(=O)O)cn(C4C[C@@H]4F)c3c2Cl)CC12CC2` (stereo not given in full), the Potency was “inactive”.
For `COc1ccc([C@@H]2CNC(=O)C2)cc1OC1CCCC1`, the Potency was 3720 nM (active).
